Source: PubChem BioAssay (Tox21)
Several values for one entry are separate records, joined by “and”; a condition that tells them apart may be missing. Equal entries are not always repeated. Records with an inconclusive call do not appear. The source holds several records for some structures; these can differ, active in one and inactive in another. Activity calls are given as the source filed them. Unless noted, calls come from the whole dose curve; as a rule, active = well fitted curve in the direction sought with a large enough effect in the repeat runs; inconclusive = weak or mixed curves; inactive = no such curve, though single readings can be large; an effect the other way counts as inactive or inconclusive.

Key:
[1] = qHTS assay to identify small molecule antagonists of the estrogen related receptor (ERR) signaling pathway from Tox21 library - cell viability counter screen (AID 1224834); note: nearly all actives have a fitted effect of over 30% in size
In short: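 ERR reporter cells were plated 6 h before compound addition, then exposed to test compounds in DMSO for 17.5 h at 37 C. Viability was read as CellTiter-Fluor fluorescence after a 30-minute incubation at 37 C.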

[2] = molecular target: Luciferin 4-monooxygenase (Photinus pyralis) (UniProt P08659); test: qHTS assay to identify small molecule inhibitors of firefly luciferase (AID 1224835); note: nearly all actives have a fitted effect of over 25% in size; note: potency is the fitted concentration of half-maximal effect
In short: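 Biochemical qHTS: compounds run as interplate titrations against purified firefly enzyme, with D-luciferin and ATP each at its KM concentration. Light output recorded by CCD imaging.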

[3] = qHTS assay to identify small molecule agonists of the constitutive androstane receptor (CAR) signaling pathway - cell viability counter screen (AID 1224836); note: series mostly up to about 92 µM; nearly all actives have a fitted effect of over 45% in size
In short: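 HepG2 cells stably carrying hCAR and a CYP2B6-2.2kb reporter; 15-concentration compounds plus PK11195 (final 0.75 uM), 23 hr at 37 C/5% CO2. Viability read by CellTiter-Fluor fluorescence.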

[4] = qHTS assay to identify small molecule antagonists of the constitutive androstane receptor (CAR) signaling pathway - cell viability counter screen (AID 1224837); note: series mostly up to about 92 µM; nearly all actives have a fitted effect of over 45% in size
In short: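 HepG2 cells stably expressing hCAR and a CYP2B6-2.2kb reporter were plated and pre-incubated 4 hr at 37 C/5% CO2, then given compounds at 15 concentrations plus 50 nM CITCO (final). After 23 hr, viability was read by CellTiter-Fluor fluorescence.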

[5] = molecular target: Nuclear receptor subfamily 1 group I member 3 (Homo sapiens) (UniProt Q14994); test: qHTS assay to identify small molecule antagonists of the constitutive androstane receptor (CAR) signaling pathway (AID 1224838); note: nearly all actives have a fitted effect of over 40% in size
In short: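 HepG2 cells stably co-transfected with hCAR and a CYP2B6-2.2kb luciferase reporter were seeded 4 h before compound addition at 15 concentrations. Cells were stimulated with 50 nM CITCO (final) for 24 h at 37 C; luciferase luminescence was then read.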

[6] = molecular target: Nuclear receptor subfamily 1 group I member 3 (Homo sapiens) (UniProt Q14994); test: qHTS assay to identify small molecule agonists of the constitutive androstane receptor (CAR) signaling pathway (AID 1224839);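 note: HepG2 cells stably carrying human CAR and a CYP2B6 luciferase reporter; series mostly up to about 92 µM; nearly all actives have a fitted effect of over 15% in size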
In short: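 HepG2 cells stably co-transfected with hCAR and a CYP2B6-2.2kb luciferase reporter; compounds at 15 concentrations with 0.75 uM PK11195 present. After 24 hr at 37 C, luciferase read by ONE-Glo luminescence.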

[7] = qHTS assay to identify small molecule antagonists of the estrogen related receptor signaling pathway with the pleiotropic PPARgamma coactivator (PGC) from Tox21 10K library - cell viability counter screen (AID 1224840; active = well fitted cell-killing curve with a large enough effect in the repeat runs, not every such curve was filed as active; note: nearly all actives have a fitted effect of over 40% in size)
In short: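 PGC/ERR cells were seeded at 2,000 cells/well and left 6 hours at 37 C/5% CO2 before pin-tool addition of compounds in DMSO. After 17.5 hours at 37 C, CellTiter-Fluor was added and fluorescence read 30 minutes later.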

[8] = qHTS assay to identify small molecule antagonists of the estrogen related receptor signaling pathway with the pleiotropic PPARgamma coactivator (PGC) from Tox21 10K library (AID 1224841; call rule not given here; note: series mostly up to about 92 µM; actives are mostly falling curves and most rising ones were filed inactive; nearly all actives have a fitted effect of over 50% in size)
In short: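 PGC/ERR reporter cells were seeded at 2,000 cells/well and held 6 hours at 37 C/5% CO2 before pin-tool addition of compounds in DMSO. After 18 hours at 37 C, One-Glo was added and luminescence read after 30 minutes at room temperature.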

[9] = qHTS assay to identify small molecule agonists of the estrogen related receptor signaling pathway with the pleiotropic PPARgamma coactivator (PGC) from Tox21 10K library (AID 1224842); note: nearly all actives have a fitted effect of over 15% in size
In short: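 PGC/ERR reporter cell line, 2,000 cells per well, incubated 6 h at 37 C before 23 nL compound in DMSO was added. After 18 h at 37 C, One-Glo luminescence read following 30 min at room temperature.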

[10] = molecular target: Thyrotropin receptor (Homo sapiens) (UniProt P16473); test: qHTS assay to identify small molecule agonists of the thyroid stimulating hormone receptor (TSHR) signaling pathway (AID 1224843; calls by dose curve; note: nearly all actives have a fitted effect of over 45% in size)
In short: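 TSHR-HEK293 cells in agonist mode, 30 min room-temperature step, then cAMP measured by competitive HTRF (cAMP-d2 with anti-cAMP cryptate) after 1 h at room temperature. Tested at 15 concentrations in triplicate.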

[11] = qHTS assay to identify small molecule agonists of the hypoxia (HIF-1) signaling pathway - cell viability counter screen (AID 1224844; calls by dose curve; note: nearly all actives have a fitted effect of over 50% in size)
In short: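 HRE-bla ME-180 cells in medium with 0.5% dialyzed FBS were preincubated 5 hrs at 37C, exposed to compounds for 17 hrs, then viability was read as CellTiter-Glo luminescence after 30 min at room temperature, in the reporter wells.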

[12] = qHTS assay to identify small molecule agonists of the hypoxia (HIF-1) signaling pathway (AID 1224846; active = well fitted activation curve with a large enough effect in the signal ratio in the repeat runs, not every such curve was filed as active; the % refers to the signal ratio)
In short: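 HRE-bla ME-180 cells (beta-lactamase reporter under hypoxia response element) were plated at 2,000 cells/well in medium with 0.5% dialyzed FBS, rested 5 hrs, then given compounds in DMSO for 17 hrs at 37C, 5% CO2. Reporter induction was read with CCF4-AM FRET substrate.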

[13] = qHTS assay to identify small molecule agonists of H2AX - cell viability counter screen (AID 1224847; calls by dose curve; note: top concentration of the series differs between compounds; nearly all actives have a fitted effect of over 30% in size)
In short: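 CHO-K1 cells plated overnight at 37C, then exposed 3 h at 37C to compounds at 15 concentrations (0.76% DMSO final). Viability by CellTiter-Glo luminescence after 30 min at room temperature.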

[14] = qHTS assay to identify small molecule antagonists of the estrogen related receptor (ERR) signaling pathway from Tox21 library (AID 1224848); note: nearly all actives have a fitted effect of over 50% in size
In short: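 ERR reporter cell line (from NTP) seeded 2,000 cells/well, rested 6 h at 37 C/5% CO2, then pin-dosed with compounds in DMSO. After 18 h at 37 C, ONE-Glo added; luminescence read after 30 min at room temperature.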

[15] = qHTS assay to identify small molecule agonists of the estrogen related receptor (ERR) signaling pathway from Tox21 library (AID 1224849; calls by dose curve; note: nearly all actives have a fitted effect of over 15% in size)
In short: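 ERR reporter cell line (NTP) seeded, rested 6 h at 37 C/5% CO2, then pinned with Tox21 compounds in DMSO. After 18 h at 37 C, ONE-Glo luciferase luminescence was read following 30 min at room temperature.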

[16] = qHTS RealTime-Glo MT Cell Viability Assay in HepG2 cells - 24 hour (AID 1224867); note: nearly all actives have a fitted effect of over 50% in size; note: potency is the fitted concentration of half-maximal effect
In short: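 Compound treatment began 5 h after plating HepG2 cells (600/well) with NanoLuc luciferase and prosubstrate. Plates stayed at 37 C for 40 h; luminescence was captured at six time points, 0 h through 40 h.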

[17] = qHTS RealTime-Glo MT Cell Viability Assay in HEK293 cells - 32 hour (AID 1224868); note: nearly all actives have a fitted effect of over 50% in size; note: potency is the fitted concentration of half-maximal effect
In short: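 Quantitative high-throughput screen of the Tox21 10K library in HEK293: cells and RealTime-Glo reagents plated together, compound added at 5 h, luminescence monitored through 40 h at 37 C.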

[18] = qHTS assay to identify small molecule agonists of H2AX (AID 1224845; active = well fitted activation curve with a large enough effect in the signal ratio in the repeat runs, not every such curve was filed as active; the % refers to the signal ratio)
In short: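 Wild-type CHO-K1 cells, plated overnight, exposed 3hr at 37C to 15 concentrations (0.76% DMSO final). Lysed, then HTRF anti-pH2AX (S139) cryptate and anti-H2AX-d2 antibodies, 24 hr room temperature; 665/620 nm emission read.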

[19] = qHTS assay to identify small molecule agonists of the estrogen related receptor signaling pathway with the pleiotropic PPARgamma coactivator (PGC) (AID 1224823)
In short: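 Steps: plate PGC/ERR cells at 2,000 cells/well; incubate 6 h, 37 C/5% CO2; pin-transfer compounds (DMSO); incubate 18 h, 37 C; add One-Glo; 30 min RT; read luminescence.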

[20] = A CellTox Green Cytotoxicity Assay to monitor cytotoxicity in HEK293 cells - 0 hour (AID 1224869); note: nearly all actives have a fitted effect of over 50% in size
In short: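 HEK293 cells premixed with CellTox Green dye were seeded at 600 cells/well and left 5 h at 37 C/5% CO2 before pin transfer of 23 nL compound in DMSO. Fluorescence from dye bound to dead-cell DNA was read during 40 h treatment.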

Measured: Potency

Chain of Nuclear receptor subfamily 1 group I member 3 (Homo sapiens) (Q14994 whole entry, looked up): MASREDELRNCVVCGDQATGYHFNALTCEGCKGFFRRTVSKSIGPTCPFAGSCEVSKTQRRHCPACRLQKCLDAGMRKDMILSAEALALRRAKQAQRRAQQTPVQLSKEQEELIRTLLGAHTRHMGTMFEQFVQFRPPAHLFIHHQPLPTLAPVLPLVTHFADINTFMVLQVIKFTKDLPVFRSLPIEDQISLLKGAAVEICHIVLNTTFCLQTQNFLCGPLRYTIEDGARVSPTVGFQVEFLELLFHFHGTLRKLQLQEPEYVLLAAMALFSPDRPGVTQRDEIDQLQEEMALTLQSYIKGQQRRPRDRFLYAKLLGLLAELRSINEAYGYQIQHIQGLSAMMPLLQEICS
Chain of Luciferin 4-monooxygenase (Photinus pyralis) (P08659 whole entry, looked up): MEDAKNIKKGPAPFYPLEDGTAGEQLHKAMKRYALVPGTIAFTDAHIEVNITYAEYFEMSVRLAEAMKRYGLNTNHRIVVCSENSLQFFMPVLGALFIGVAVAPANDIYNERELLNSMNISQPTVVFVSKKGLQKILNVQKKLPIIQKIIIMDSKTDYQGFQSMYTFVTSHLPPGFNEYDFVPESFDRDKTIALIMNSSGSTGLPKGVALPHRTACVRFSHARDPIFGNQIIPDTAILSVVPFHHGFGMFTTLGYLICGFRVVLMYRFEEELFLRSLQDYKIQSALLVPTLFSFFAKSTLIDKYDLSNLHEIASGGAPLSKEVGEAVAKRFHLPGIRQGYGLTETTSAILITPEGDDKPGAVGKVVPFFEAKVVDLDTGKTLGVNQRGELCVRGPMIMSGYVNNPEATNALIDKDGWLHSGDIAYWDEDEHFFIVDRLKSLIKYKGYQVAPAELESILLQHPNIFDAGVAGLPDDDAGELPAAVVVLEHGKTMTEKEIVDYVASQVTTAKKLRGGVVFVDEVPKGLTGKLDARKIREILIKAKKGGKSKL
Chain of Thyrotropin receptor (Homo sapiens) (P16473 whole entry, looked up): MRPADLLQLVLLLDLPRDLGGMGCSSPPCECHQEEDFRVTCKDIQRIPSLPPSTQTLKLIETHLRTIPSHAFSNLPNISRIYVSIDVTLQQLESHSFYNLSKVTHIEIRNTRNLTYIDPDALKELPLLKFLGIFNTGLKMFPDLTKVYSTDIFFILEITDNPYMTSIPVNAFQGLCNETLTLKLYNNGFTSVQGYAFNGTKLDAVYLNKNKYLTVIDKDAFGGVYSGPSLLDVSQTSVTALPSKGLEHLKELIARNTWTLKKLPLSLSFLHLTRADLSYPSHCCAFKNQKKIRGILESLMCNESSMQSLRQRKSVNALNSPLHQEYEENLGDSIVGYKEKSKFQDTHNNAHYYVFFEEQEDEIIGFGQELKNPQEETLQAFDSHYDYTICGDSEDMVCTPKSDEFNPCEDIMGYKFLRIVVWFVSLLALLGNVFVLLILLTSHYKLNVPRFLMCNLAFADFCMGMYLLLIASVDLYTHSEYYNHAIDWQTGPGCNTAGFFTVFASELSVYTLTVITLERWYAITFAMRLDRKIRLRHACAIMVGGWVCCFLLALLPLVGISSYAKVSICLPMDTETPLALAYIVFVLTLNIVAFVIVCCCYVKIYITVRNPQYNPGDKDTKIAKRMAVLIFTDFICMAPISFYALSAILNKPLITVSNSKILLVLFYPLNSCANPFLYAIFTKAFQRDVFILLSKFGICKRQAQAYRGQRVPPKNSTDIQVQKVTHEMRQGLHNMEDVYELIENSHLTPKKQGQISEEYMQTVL

CCOCC(=O)O
not listed: [18] | [19] | [20]
inactive: all other assays above

C=CC(=O)OCCC(=O)O
not listed: [9] | [19] | [20]
inactive: all other assays above

CC(C)(Oc1ccc(CCNC(=O)c2ccc(Cl)cc2)cc1)C(=O)O
active: [2] 35.6 µM
not listed: [12] | [18]
inactive: all other assays above

O=C(O)Cn1c(=O)n(Cc2ccc(Br)cc2F)c(=O)c2ccc(Cl)cc21
active: [16] 38.9 µM
not listed: [7] | [17] | [19]
inactive: all other assays above

COC(=O)c1cccnc1
not listed: [19] | [20]
inactive: all other assays above

Cc1ccc2ncccc2c1
not listed: [7] | [19]
inactive: all other assays above

CC(C)(C#N)c1cc(Cn2cncn2)cc(C(C)(C)C#N)c1
not listed: [10] | [19]
inactive: all other assays above

C[Si]1(C)O[Si](C)(C)O[Si](C)(C)O[Si](C)(C)O1
not listed: [8] | [9] | [14] | [15] | [18] | [19]
inactive: all other assays above

CN1C(=O)CC[C@H]1c1cccnc1
not listed: [8] | [9] | [12] | [14] | [15] | [19]
inactive: all other assays above

COCCCN
not listed: [8] | [9] | [14] | [15] | [19] | [20]
inactive: all other assays above

O=C(OCC1CCC2OC2C1)C1CCC2OC2C1 (stereo not given)
not listed: [8] | [9] | [14] | [15] | [18] | [19]
inactive: all other assays above

CCCCC(C=O)CC (stereo not given)
not listed: [8] | [9] | [14] | [15] | [19]
inactive: all other assays above

CNC(=S)N(C)C
inactive and 11.6 µM (active): [17]
not listed: [8] | [9] | [10] | [14] | [15] | [19]
inactive: all other assays above

CC(=O)OC1CC(C)OC(C)O1 (stereo not given)
not listed: [7] | [10] | [18] | [19] | [20]
inactive: all other assays above

CCCCCCCCCCCCCCCC(=O)OC(C)C
not listed: [8] | [9] | [10] | [14] | [15] | [18] | [19] | [20]
inactive: all other assays above

CCO[Si](CCCN)(OCC)OCC
not listed: [19] | [20]
inactive: all other assays above

CC(C)OC(=O)COc1ccc(Cl)cc1Cl
active: [2] 35 µM
not listed: [8] | [9] | [10] | [14] | [15] | [19]
inactive: all other assays above

CC(C)(C)c1cc(Cc2cc(C(C)(C)C)c(O)c(C(C)(C)C)c2)cc(C(C)(C)C)c1O
not listed: [8] | [9] | [14] | [15] | [18] | [19] | [20]
inactive: all other assays above
